# Measurements taken from PubChem BioAssay (NCATS).
# Values joined by “and” are separate entries in the source; they are usually repeats but may differ in a detail not shown here. Identical values can stand only once. Results filed as inconclusive are left out. Values without a mark were called inactive. The list shows a part of the results. Entries that show only a call come without a potency. Active and inactive are the calls of the source. Unless noted, calls come from the whole dose curve; as a rule, active = well fitted curve in the direction sought with a large enough effect; inconclusive = small, poorly fitted or top-dose-only effect, or another doubt; inactive = no such curve, though single readings can be large; an effect the other way counts as inactive or inconclusive.
# How the values were obtained:
# [1] = molecular target: Mitogen-activated protein kinase 10 (Mus musculus) (UniProt Q61831); assay: JNK3 AlphaScreen Assay (AID 530; active = well fitted curve in either direction with a large enough effect, not every such curve was filed as active;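 note: kinase came from lysate of stimulated human HepG2 cells; signal reports phosphorylation of biotinylated GST-cJun 1-79 at Ser73 with 10 µM ATP; series mostly up to about 57 µM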)
# Method in brief: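 Inhibitors reduce antibody binding to phosphorylated biotin-cJun, lowering AlphaScreen luminescence. Lysates from HepG2 cells pre-activated by IL-1beta plus TNF-alpha supplied JNK3; compounds were titrated.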
# [2] = molecular target: Cytochrome P450 3A4 (Homo sapiens) (UniProt P08684); assay: qHTS Assay for Inhibitors and Substrates of Cytochrome P450 3A4 (AID 884); note: series mostly up to about 57 µM; nearly all actives have a fitted effect of over 50% in size
# Method in brief: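 20 nM human CYP3A4 with 25 uM Luciferin-PPXE (at KM) in 200 mM KPO4, preincubated 10 min with compound; NADPH regeneration started a 60 min RT reaction. Luciferin detected by luminescence, normalized to 57 uM ketoconazole as full inhibition.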
# [3] = molecular target: Calcium and integrin-binding protein 1 (Homo sapiens) (UniProt Q99828); assay: Primary qHTS for Identification of Calcium Integrin Binding Protein 1 (CIB1) Competitor (AID 1508620);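 note: GST tagged CIB1 binding a fluorescein labelled alphaIIb integrin peptide tracer; top concentration of the series differs between compounds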
# Method in brief: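 Fluorescence polarization competition: CIB1-GST (1 uM final) preincubated with compound 15 min at room temperature, then FITC-labeled alphaIIb peptide (100 nM final) added for another 15 min. Polarization read at Ex 480/Em 540.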
# [4] = molecular target: Lysosomal alpha-glucosidase (Homo sapiens) (UniProt P10253); assay: Confirmation of Inhibitors and Activators of Purified Human alpha-Glucosidase (AID 2115; active = well fitted curve in either direction with a large enough effect)
# Method in brief: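 Purified human enzyme (4 nM) with 4-methylumbelliferyl-alpha-D-glucopyranoside (400 uM), compounds up to 77 uM, in citrate/phosphate buffer pH 5.0 with 0.005% Tween-20. After 20 min at RT, stopped at pH 10; fluorescence ex 365/em 440 nm; AC50 from Hill fits.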
# [5] = molecular target: DNA repair nuclease/redox regulator APEX1 (Homo sapiens) (UniProt P27695); assay: Confirmation qHTS Assay for Inhibitors of the Human Apurinic/apyrimidinic Endonuclease 1 (APE1) (AID 2572); conditions: purified APE1, fluorogenic abasic-site DNA cleavage; note: potency is the fitted concentration of half-maximal effect; nearly all actives have a fitted effect of over 30% in size
# Method in brief: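 No-enzyme wells served as negative control, enzyme-only wells as full activity. APE1 with compound for 15 min RT; 50 nM final fluorophore/quencher abasic duplex started the reaction; read 3 minus read 1 at 525/598 nm.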
# [6] = molecular target: Tyrosyl-DNA phosphodiesterase 1 (Homo sapiens) (UniProt Q9NUW8); assay: Confirmation Assay for Inhibitors of Tyrosyl-DNA Phosphodiesterase (TDP1) (AID 489007); conditions: recombinant human TDP1 enzymatic activity, dose-response; note: potency is the fitted concentration of half-maximal effect; nearly all actives have a fitted effect of over 40% in size
# Method in brief: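 Recombinant human Tdp1 (1 nM final), expressed in E. coli, preincubated 15 min with compound. Then 15 nM 5'-biotin/3'-phosphotyrosine-FITC DNA substrate added for 5 min at room temperature. AlphaScreen beads (10 ug/ml) added for 10 min; cleavage gives signal loss.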
# [7] = molecular target: Lethal(3)malignant brain tumor-like protein 1 (Homo sapiens) (UniProt Q9Y468); assay: qHTS Assay for the Inhibitors of L3MBTL1: Hit Validation (AID 540279); conditions: L3MBTL1 methyl-lysine binding inhibition, biochemical qHTS; note: potency is the fitted concentration of half-maximal effect; nearly all actives have a fitted effect of over 70% in size
# Method in brief: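 AlphaScreen competition format: 50 nM L3MBTL1 preincubated 30 min at room temperature with 75 nM biotinylated H3(1-15)K9me1 peptide, then compounds added for 30 min, then streptavidin donor and nickel chelate acceptor beads (10 ug/mL final) for 30 min dark.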
# [8] = qHTS Assay for the Inhibitors of L3MBTL1: Hit Validationin AlphaScreen Counterscreen (AID 602224)
# Method in brief: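 Compounds incubated with biotinylated hexahistidine peptide for 15 min at room temperature; donor/acceptor AlphaScreen beads then added (10 ug/mL each, 1 nM b-His6 final) and luminescence read after 30 min in the dark.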
# [9] = molecular target: Phosphoglycerate kinase, glycosomal (Trypanosoma brucei brucei) (UniProt P07378); assay: qHTS for inhibitors of Phosphogylcerate Kinase: Hit Validation Screen (AID 686980); conditions: TbPGK coupled GAPDH assay, Kinase-Glo luminescence; note: potency is the fitted concentration of half-maximal effect; nearly all actives have a fitted effect of over 65% in size
# Method in brief: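 Luminescent ATP detection (Kinase-Glo Plus) follows a 60-minute room-temperature incubation, with wells lacking PGK as controls. Buffer: 100 mM TEA (pH 7.6), 5 mM MgCl2, 0.01% Tween-20. Coupling enzyme GAPDH (100 nM final) supplies unstable 1,3-BPG in-well.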
# [10] = molecular target: DNA polymerase iota (Homo sapiens) (UniProt Q9UNA4); assay: qHTS for Inhibitors of Polymerase Iota: Confirmatory Assay for Cherry-picked Compounds (AID 720496); conditions: Pol iota primer extension, TAMRA/BHQ fluorescence; note: potency is the fitted concentration of half-maximal effect
# Method in brief: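 Recombinant human Pol iota (10 nM) was preincubated with compound for 15 min at room temperature, then 50 nM final primer/template substrate was added; the substrate carried a TAMRA-labeled reporter strand and a BHQ-2-quenched template. Fluorescence was read at 0 and 10 min.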
# [11] = molecular target: Bifunctional 3'-5' exonuclease/ATP-dependent helicase WRN (Homo sapiens) (UniProt Q14191); assay: qHTS for Inhibitors of WRN Helicase: Confirmatory Assay for Cherry-picked Compounds. (AID 720497); conditions: WRN helicase DNA unwinding, fluorescence kinetic; note: potency is the fitted concentration of half-maximal effect; nearly all actives have a fitted effect of over 65% in size
# Method in brief: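 Confirmatory retest of cherry-picked hits in 1536-well format. Enzyme (20 nM final) sat with compound for 15 min at room temperature before forked duplex substrate (100 nM) and ATP (2 mM) were added, and unwinding was followed kinetically by red fluorescence.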
# [12] = qHTS for Inhibitors of WRN Helicase: Thiazole Orange DNA Binding Counterscreen (AID 720499);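 note: drop in dye fluorescence marks compound binding to DNA; nearly all actives have a fitted effect of over 60% in size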
# Method in brief: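 Fluorescence at 530 nm (excitation 480 nm) is measured after compounds incubate 15 min at room temperature with unlabeled DNA (50 nM) bound to thiazole orange (100 nM). Decreased signal indicates nonspecific DNA binding.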
# [13] = molecular target: DNA polymerase kappa (Homo sapiens) (UniProt Q9UBT6); assay: qHTS for Inhibitors of Polymerase Kappa: Confirmatory Assay for Cherry-picked Compounds (AID 720501); conditions: purified Pol-kappa, fluorescent strand-displacement substrate; note: potency is the fitted concentration of half-maximal effect
# Method in brief: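 Human Pol-kappa, dispensed at 10 nM, was preincubated with compounds for 15 min at room temperature. Reactions were started with primer/template substrate (50 nM final) carrying a TAMRA reporter strand and BHQ-2-quenched template, and fluorescence (ex 525/em 598 nm) was read at 0 and 10 min.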
# [14] = molecular target: DNA polymerase eta (Homo sapiens) (UniProt Q9Y253); assay: qHTS for Inhibitors of Polymerase Eta: Confirmatory Assay for Cherry-picked Compounds (AID 720502); conditions: Pol eta primer extension, TAMRA/BHQ fluorescence, 10 min; note: potency is the fitted concentration of half-maximal effect
# Method in brief: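 Plates with 10 nM enzyme and compound stood 15 min at room temperature before substrate addition (50 nM final). Displacement of the TAMRA reporter from the BHQ-2 template was tracked for 10 min.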
# [15] = molecular target: RecQ-like DNA helicase BLM (Homo sapiens) (UniProt P54132); assay: qHTS for Inhibitors of WRN Helicase: BLM Helicase Counterscreen for WRN Inhibitors (AID 720503); conditions: Recombinant BLM helicase DNA unwinding, red fluorescence; note: potency is the fitted concentration of half-maximal effect; nearly all actives have a fitted effect of over 60% in size
# Method in brief: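 BLM (1 nM) was preincubated with compounds for 15 min at room temperature in Tris-HCl pH 8.0, 50 mM NaCl, 2 mM MgCl2 buffer. Unwinding started with 100 nM DNA and 2 mM ATP (final); red fluorescence was read twice, 15 min apart.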
# Sequence of Tyrosyl-DNA phosphodiesterase 1 (Homo sapiens) (Q9NUW8 whole entry, looked up): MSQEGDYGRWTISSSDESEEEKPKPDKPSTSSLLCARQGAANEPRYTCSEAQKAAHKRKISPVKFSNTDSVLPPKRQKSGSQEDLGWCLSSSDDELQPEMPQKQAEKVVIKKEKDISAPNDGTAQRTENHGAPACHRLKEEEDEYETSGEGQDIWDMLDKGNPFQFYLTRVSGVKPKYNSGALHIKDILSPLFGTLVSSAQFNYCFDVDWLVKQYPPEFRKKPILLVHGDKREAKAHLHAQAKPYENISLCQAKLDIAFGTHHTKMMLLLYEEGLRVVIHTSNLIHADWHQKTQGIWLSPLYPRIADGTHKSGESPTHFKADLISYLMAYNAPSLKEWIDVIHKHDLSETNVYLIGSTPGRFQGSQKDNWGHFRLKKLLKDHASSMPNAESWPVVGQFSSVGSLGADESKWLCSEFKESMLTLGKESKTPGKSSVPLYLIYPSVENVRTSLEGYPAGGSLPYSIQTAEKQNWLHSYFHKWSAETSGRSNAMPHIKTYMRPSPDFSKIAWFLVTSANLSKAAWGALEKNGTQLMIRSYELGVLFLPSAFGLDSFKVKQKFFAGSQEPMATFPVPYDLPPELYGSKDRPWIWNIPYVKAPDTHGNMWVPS
# Sequence of Calcium and integrin-binding protein 1 (Homo sapiens) (Q99828 whole entry, looked up): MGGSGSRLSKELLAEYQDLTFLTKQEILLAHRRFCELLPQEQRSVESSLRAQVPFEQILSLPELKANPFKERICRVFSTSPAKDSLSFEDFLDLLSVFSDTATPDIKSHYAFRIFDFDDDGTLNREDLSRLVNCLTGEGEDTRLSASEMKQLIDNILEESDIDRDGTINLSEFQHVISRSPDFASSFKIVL
# Sequence of Cytochrome P450 3A4 (Homo sapiens) (P08684 whole entry, looked up): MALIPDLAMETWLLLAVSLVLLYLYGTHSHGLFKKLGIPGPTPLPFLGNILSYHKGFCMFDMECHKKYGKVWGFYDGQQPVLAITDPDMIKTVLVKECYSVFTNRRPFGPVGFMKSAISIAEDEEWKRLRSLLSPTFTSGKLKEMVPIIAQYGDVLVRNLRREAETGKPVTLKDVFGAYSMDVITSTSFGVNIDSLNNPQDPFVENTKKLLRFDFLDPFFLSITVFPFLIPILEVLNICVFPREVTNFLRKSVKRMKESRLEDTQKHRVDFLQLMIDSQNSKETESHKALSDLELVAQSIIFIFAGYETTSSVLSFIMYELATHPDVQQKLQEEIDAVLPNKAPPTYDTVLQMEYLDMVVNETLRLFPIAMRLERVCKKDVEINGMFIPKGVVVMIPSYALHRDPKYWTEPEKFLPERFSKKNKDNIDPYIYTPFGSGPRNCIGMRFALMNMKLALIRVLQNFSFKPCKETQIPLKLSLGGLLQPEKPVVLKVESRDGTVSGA
# Sequence of Phosphoglycerate kinase, glycosomal (Trypanosoma brucei brucei) (P07378 whole entry, looked up): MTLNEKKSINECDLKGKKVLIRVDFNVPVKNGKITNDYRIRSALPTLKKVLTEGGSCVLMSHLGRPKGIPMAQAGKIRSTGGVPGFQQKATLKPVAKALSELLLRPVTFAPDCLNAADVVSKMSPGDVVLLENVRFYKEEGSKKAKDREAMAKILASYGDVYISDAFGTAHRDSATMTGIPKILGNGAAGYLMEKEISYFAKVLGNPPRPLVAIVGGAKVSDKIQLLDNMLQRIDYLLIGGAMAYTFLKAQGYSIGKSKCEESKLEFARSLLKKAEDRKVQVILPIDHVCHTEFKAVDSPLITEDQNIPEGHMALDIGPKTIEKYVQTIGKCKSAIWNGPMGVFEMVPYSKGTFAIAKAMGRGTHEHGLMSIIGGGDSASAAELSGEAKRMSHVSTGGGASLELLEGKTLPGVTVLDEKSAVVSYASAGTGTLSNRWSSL
# Sequence of Lethal(3)malignant brain tumor-like protein 1 (Homo sapiens) (Q9Y468 whole entry, looked up): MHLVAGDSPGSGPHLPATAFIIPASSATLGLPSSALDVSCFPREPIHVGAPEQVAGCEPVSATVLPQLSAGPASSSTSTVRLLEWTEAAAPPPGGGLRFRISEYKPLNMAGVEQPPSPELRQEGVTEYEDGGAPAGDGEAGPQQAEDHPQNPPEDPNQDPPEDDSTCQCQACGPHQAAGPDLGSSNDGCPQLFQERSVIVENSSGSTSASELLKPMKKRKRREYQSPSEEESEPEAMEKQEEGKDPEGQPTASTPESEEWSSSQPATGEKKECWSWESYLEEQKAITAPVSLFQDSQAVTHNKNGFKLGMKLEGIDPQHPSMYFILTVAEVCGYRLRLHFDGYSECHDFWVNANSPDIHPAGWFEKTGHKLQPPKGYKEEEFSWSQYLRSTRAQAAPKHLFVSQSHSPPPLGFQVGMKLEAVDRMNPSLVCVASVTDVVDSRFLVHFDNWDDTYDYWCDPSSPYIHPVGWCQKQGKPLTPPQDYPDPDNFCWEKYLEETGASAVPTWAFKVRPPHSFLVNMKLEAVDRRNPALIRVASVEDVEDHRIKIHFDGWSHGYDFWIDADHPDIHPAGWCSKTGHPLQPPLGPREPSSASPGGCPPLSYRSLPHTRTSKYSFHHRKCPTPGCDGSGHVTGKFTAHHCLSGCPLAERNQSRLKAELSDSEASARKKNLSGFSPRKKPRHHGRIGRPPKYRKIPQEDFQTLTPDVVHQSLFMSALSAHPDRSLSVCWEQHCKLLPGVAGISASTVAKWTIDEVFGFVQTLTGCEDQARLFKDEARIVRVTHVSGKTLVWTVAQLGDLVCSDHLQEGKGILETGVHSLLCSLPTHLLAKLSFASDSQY
# Sequence of DNA polymerase kappa (Homo sapiens) (Q9UBT6 whole entry, looked up): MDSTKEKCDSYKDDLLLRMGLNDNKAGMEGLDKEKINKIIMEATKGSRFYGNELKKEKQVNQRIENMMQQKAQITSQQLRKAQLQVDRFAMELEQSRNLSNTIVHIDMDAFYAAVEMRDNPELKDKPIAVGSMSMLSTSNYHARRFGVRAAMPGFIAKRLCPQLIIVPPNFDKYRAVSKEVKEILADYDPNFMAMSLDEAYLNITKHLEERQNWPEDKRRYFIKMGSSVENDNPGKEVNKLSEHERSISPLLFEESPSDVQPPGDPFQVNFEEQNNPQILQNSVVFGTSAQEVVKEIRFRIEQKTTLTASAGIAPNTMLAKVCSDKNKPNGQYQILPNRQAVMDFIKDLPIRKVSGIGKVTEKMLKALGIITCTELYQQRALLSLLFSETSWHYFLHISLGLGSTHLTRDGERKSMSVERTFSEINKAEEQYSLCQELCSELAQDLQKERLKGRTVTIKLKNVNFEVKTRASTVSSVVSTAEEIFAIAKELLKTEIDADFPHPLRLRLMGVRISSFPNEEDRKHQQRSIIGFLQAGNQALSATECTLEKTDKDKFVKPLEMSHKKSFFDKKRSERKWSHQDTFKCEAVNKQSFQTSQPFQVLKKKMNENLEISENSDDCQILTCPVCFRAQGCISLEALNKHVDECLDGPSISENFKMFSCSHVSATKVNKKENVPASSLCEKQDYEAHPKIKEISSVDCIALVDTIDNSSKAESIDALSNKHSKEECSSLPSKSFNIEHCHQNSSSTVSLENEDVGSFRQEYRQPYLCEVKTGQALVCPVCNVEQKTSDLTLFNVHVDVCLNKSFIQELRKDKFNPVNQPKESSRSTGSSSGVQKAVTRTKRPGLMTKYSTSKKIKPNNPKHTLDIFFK
# Sequence of RecQ-like DNA helicase BLM (Homo sapiens) (P54132 whole entry, looked up): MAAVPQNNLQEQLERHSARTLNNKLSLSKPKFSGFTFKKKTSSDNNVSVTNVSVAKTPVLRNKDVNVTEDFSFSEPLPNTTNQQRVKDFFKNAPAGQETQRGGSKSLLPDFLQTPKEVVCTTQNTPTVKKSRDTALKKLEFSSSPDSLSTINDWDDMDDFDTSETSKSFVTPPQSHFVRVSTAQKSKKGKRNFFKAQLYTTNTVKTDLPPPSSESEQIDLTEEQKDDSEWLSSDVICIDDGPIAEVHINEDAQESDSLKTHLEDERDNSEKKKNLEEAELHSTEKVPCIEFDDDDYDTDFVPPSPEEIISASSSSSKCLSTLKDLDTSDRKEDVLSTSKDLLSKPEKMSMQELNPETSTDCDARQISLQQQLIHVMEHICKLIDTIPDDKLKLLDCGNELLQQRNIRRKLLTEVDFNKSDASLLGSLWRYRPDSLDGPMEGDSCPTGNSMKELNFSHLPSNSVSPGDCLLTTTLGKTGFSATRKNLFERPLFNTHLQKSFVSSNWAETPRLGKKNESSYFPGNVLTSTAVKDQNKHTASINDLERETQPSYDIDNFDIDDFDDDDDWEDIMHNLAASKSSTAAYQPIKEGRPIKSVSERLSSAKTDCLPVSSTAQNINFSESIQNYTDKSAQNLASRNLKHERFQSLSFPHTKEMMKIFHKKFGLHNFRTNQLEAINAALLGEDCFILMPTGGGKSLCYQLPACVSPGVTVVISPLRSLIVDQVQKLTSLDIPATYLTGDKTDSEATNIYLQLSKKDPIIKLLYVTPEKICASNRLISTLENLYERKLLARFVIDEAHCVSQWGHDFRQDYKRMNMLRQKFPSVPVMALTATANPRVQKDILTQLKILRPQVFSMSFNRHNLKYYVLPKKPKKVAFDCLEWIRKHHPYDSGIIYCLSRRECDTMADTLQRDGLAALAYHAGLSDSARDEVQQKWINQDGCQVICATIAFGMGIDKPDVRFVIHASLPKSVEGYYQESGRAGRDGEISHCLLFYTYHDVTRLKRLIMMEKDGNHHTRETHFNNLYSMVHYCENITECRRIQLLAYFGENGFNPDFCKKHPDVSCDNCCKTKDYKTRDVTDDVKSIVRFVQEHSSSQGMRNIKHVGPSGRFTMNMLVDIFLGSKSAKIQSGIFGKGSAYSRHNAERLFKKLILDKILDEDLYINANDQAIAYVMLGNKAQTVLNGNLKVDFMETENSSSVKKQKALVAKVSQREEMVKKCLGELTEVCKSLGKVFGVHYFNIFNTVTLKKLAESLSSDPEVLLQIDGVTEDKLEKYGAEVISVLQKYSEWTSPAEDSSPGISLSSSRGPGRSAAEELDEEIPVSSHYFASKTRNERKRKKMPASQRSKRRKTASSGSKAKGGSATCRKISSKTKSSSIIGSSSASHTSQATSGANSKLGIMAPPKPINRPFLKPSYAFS
compound,measurement,setting,value
CCN(CC)CCn1c(-c2ccccc2)nc2c(NCCO)nc(C)nc21,outcome,[1],inactive
same,Potency,[2],inactive
same,Potency,[3],inactive
CC(=O)c1ccc(N2CCN(S(=O)(=O)c3cc4c(cc3Cl)NC(=O)C4)CC2)cc1,Potency,[4],1.63 µM (active) and 4.61 µM (active)
same,Potency,[3],inactive
Cc1ccccc1NC(=O)CN1C(=O)N/C(=C\c2cccn2-c2cccc(C(=O)O)c2)C1=O,Potency,[5],28.2 µM (active)
same,Potency,[6],1.78 µM (active)
same,Potency,[7],1.5 µM (active)
same,outcome,[8],inactive
same,Potency,[9],5.8 µM (active)
same,Potency,[10],16.8 µM (active)
same,Potency,[11],6.07 µM (active)
same,outcome,[12],inactive
same,Potency,[13],2.99 µM (active)
same,Potency,[14],16.9 µM (active)
same,Potency,[15],7.64 µM (active)
same,Potency,[3],inactive
COCCNc1nc(C)nc2c1nc(-c1ccccc1)n2CC1CCN(C)CC1,outcome,[1],inactive
same,Potency,[2],inactive
same,Potency,[3],inactive
N#Cc1ccc(N2CCN(S(=O)(=O)c3ccc4c(c3)CC(=O)N4)CC2)cc1,Potency,[4],2.91 µM (active)
same,Potency,[3],inactive
CC(=O)c1ccc(N2CCN(S(=O)(=O)c3ccc4c(c3)CC(=O)N4)CC2)cc1,Potency,[4],730 nM (active) and 749 nM (active) and 819 nM (active)
same,Potency,[3],inactive
Cc1nc(NCCO)c2nc(-c3ccccc3)n(CCCN(C)C)c2n1,outcome,[1],inactive
same,Potency,[2],inactive
same,Potency,[3],inactive
CCCn1c(C)nc2c(NCCCN(CC)CC)nc(C)nc21,outcome,[1],inactive
same,Potency,[3],inactive
O=C1Cc2cc(S(=O)(=O)N3CCN(c4ccc([N+](=O)[O-])cc4)CC3)ccc2N1,Potency,[4],3.66 µM (active)
same,Potency,[3],inactive
CCCn1c(-c2ccc(F)cc2)nc2c(NCCN(C)C)nc(C)nc21,outcome,[1],inactive
same,Potency,[3],inactive
CCN(CC)CCCn1c(-c2ccccc2)nc2c(N3CCOCC3)nc(C)nc21,outcome,[1],inactive
same,Potency,[3],inactive
CC(=O)c1ccc(N2CCN(S(=O)(=O)c3ccc4[nH]c(=O)[nH]c4c3)CC2)cc1,Potency,[4],inactive
same,Potency,[3],inactive
Fc1ccc(CSc2nc3ncc(Br)cc3[nH]2)cc1,Potency,[6],56.2 µM (active)
same,Potency,[3],inactive
CC(=O)c1ccc(N2CCN(C(=O)c3ccc4c(c3)CCC(=O)N4)CC2)cc1,Potency,[4],inactive
same,Potency,[3],inactive
CC(=O)N1CCN(S(=O)(=O)c2ccc3c(c2)CC(=O)N3)CC1,Potency,[4],11.9 µM (active)
same,Potency,[3],inactive
CCCn1c(C)nc2c(N(CCN(CC)CC)CCN(CC)CC)nc(C)nc21,outcome,[1],inactive
same,Potency,[3],inactive
CC(=O)c1ccc(N2CCN(S(=O)(=O)c3ccc4[nH]c(=O)oc4c3)CC2)cc1,Potency,[4],inactive
same,Potency,[3],inactive
COCCNc1nc(C)nc2c1nc(-c1ccccc1)n2CCN(C)C,outcome,[1],inactive
same,Potency,[3],inactive
Cc1ccc(N2CCN(S(=O)(=O)c3ccc4c(c3)CC(=O)N4)CC2)cc1,Potency,[4],inactive
same,Potency,[3],inactive
CCN(CC)CCCn1c(-c2ccccc2)nc2c(NCCOC)nc(C)nc21,outcome,[1],inactive
same,Potency,[3],inactive
Cc1ccc(NC(=O)CN2C(=O)N/C(=C\c3cccn3-c3cccc(C(=O)O)c3)C2=O)cc1,Potency,[6],1.12 µM (active)
same,Potency,[3],inactive
